Unmarked numbers belong to inactive results.
Test system: Vero E6 infected with SARS-CoV-2
Assay: inhibition of SARS-CoV-2 cytopathic effect; higher = more antiviral protection, active = above 15
Conditions: 48 h

SMILES	inhibition of SARS-CoV-2 cytopathic effect (1 nM) [%]	inhibition of SARS-CoV-2 cytopathic effect (8.33 nM) [%]	inhibition of SARS-CoV-2 cytopathic effect (100 nM) [%]	inhibition of SARS-CoV-2 cytopathic effect (833.33 nM) [%]	inhibition of SARS-CoV-2 cytopathic effect (10000 nM)
COc1ccc2c(c1OC)C(=O)O[C@@H]2[C@H]1c2cc3c(cc2CCN1C)OCO3 [hydrastine-(1R,9S)]	2.12	0.73	1.14	1.33	-0.76%
COc1cc2c(cc1OC)CC(=O)N(CCCN(C)C[C@H]1Cc3cc(OC)c(OC)cc31)CC2 [ivabradine]	-0.16	-0.37	-0.32	-1.75	-1.11%
CCC(C)SSc1ncc[nH]1 (stereo not given)	-1.26	-14.1	1.61	2.44	-1.36%
C=CCN1CC[C@]23c4c5ccc(O)c4O[C@H]2C(=O)CC[C@@]3(O)[C@H]1C5	-1.98	1.85	1.15	3.34	0.28%
CN1C(=O)CC(C)(c2ccccc2)C1=O (stereo not given) [methsuximide]	-1.1	0	1.03	0.88	-0.14%
C[C@H]1C[C@H]2[C@@H]3CCC4=CC(=O)C=C[C@]4(C)[C@@]3(Cl)[C@@H](O)C[C@]2(C)[C@@]1(O)C(=O)CO [beclomethasone]	-6.12	-1.77	0.28	-4.99	-2.5%
O=C(/C=C/c1cccnc1)NCCCCC1CCN(C(=O)c2ccccc2)CC1	3.22	-5.64	-20.3	-24.1	-24.5%
O=C(O)/C=C/CO [trans-4-hydroxycrotonic-acid]	2.26	3.93	1.39	5.18	4.35%
CC1(C)[C@@H]2C[C@@H](O)[C@@](C)(O)[C@H]1C2 [2,3-cis/exo-pinanediol]	-0.96	1.89	2.23	-0.64	2.13%
O=C(O)c1ccc(O)c2ncccc12	0.11	1.32	1.3	3.02	1.28%
CCOc1ccc(-n2c([C@@H](C)N(Cc3cccnc3)C(=O)Cc3ccc(OC(F)(F)F)cc3)nc3ncccc3c2=O)cc1 (racemic)	0.51	2.23	0.96	1.88	-1.62%
O=C(c1ccc(CN2CCOCC2)cc1)N1CCN(C2CC2)CC1 [bavisant]	0.41	1.98	-1.82	-0.97	5.67%
O=C1N[C@@H]2[C@@H](O)[C@@H](O)[C@H](O)[C@@H](CO)N2C1=O [kifunensine]	0.31	1.46	3.44	4.14	14.9%
O=C(O)CNC(=O)c1c(O)c2ccccc2n(Cc2ccccc2)c1=O	-0.58	-1.09	0.41	-0.62	-1.13%
CCCn1c(=O)[nH]c(=O)c2nc[nH]c21 [enprofylline]	0.79	0.93	1.89	1.3	4.03%
CC(=O)[C@H]1CC[C@H]2[C@@H]3CCC4=CC(=O)CC[C@]4(C)[C@H]3CC[C@]12C [progesterone]	-0.08	0.75	2.72	2.43	5.82%
CNC(=O)c1cc2c(cn1)[nH]c1ccccc12	1.51	-0.17	1.17	-0.08	1.58%
O/N=C/c1ccc(-c2ccc(O)c(F)c2)c(Cl)c1O	-3.41	-2.33	-2.06	-0.62	-12.8%

SMILES	inhibition of SARS-CoV-2 cytopathic effect (1 nM) [%]	inhibition of SARS-CoV-2 cytopathic effect (8.33 nM) [%]	inhibition of SARS-CoV-2 cytopathic effect (100 nM) [%]	inhibition of SARS-CoV-2 cytopathic effect (833.33 nM) [%]	inhibition of SARS-CoV-2 cytopathic effect (10000 nM)
CC1=C(/C=C/C(C)=C/C=C/C(C)=C/CO)C(C)(C)CCC1 [retinol]	-0.49	0.39	0.03	2.09	2.75%
CNCc1cc(-c2ccccc2F)n(S(=O)(=O)c2cccnc2)c1 [vonoprazan]	-3.91	-1.43	-1.96	-1.21	-4.64%
FC(F)(F)c1ccc(/C=C/c2nc(COc3ccc(CCCCn4ccnn4)cc3)co2)cc1 [mubritinib]	2.13	1.62	2.58	3.2	1.47%
Oc1ccc(Cl)c2c1CCC2 [chlorindanol]	1.21	-1.76	-1.84	-1.95	4.12%
CC12CCC(C(Br)C1=O)C2(C)C (stereo not given) [3-bromocamphor]	-1.02	0.99	-0.16	1.85	0.04%
CCOC(=O)c1c(/C(C#N)=C\N)c2ccc(Cl)c(Cl)c2n1C	-0.1	0.69	0.36	0.1	-2.18%
CC(=O)O[C@H]1Cc2ccccc2N(C(N)=O)c2ccccc21 [eslicarbazepine-acetate]	3.04	-0.54	1.48	0.03	1.45%
CCOC(=O)n1ccn(C)c1=S [carbimazole]	-1.34	-2.13	-2.63	-3.71	1.38%
Clc1cccc(Cl)c1NC1=NCCN1 [clonidine]	-0.43	-2.8	-3.01	0.52	-5.58%
CN(C)CCOC(c1ccc(Cl)cc1)c1ccccn1 (stereo not given) [carbinoxamine]	1.68	1.53	1.23	1.37	-1.45%
Cc1ccccc1C(=O)c1ccc(Nc2ccc(Br)cc2N)cc1Cl	1.98	1.13	-4.39	-0.22	3.01%
O=C(O)C(=O)CBr [3-bromopyruvate]	-3.69	1.4	4.96	0.7	1.43%
Cn1cccc1/C=C1\C(=O)NC(=O)c2ccccc21	2.55	-0.08	-1.24	-2.42	5%
O=[N+]([O-])/C=C/c1ccc2c(c1)OCO2 [3,4-methylenedioxy-beta-nitrostyrene]	-1.15	0.64	-1.64	-3.16	7.29%
C[n+]1cccc(C(=O)[O-])c1 [trigonelline]	5.14	3.85	1.81	1.44	0.82%
Cc1ccc(C(=O)Nc2cccc(C(F)(F)F)c2)cc1Nc1nc(-c2cccnc2)nc2c1cnn2C	-0.06	0.17	3.74	8.31	28.1% (active)
CC(C)(C)c1ccc(/C=C/C(=O)Nc2ccc3c(c2)OCCO3)cc1	-2.25	0.94	1.24	-0.32	-0.3%

From the supplement of paper PMC13380429
